Reference: the supplement of paper PMC11732987, “Enantioselective OTUD7B fragment discovery through chemoproteomics screening and high-throughput optimisation” (Communications Chemistry, 2025)

Legend:
Assay in all cases: log2 ratio of Biotin-Ahx-Ub-VS probe labelling (fragment/DMSO); higher = less target engagement (more negative = stronger competition), active = hit call of the paper (q ≤ 0.05, log2 ratio ≤ -1)
Settings in all cases: compound concentration: 200 uM; treatment time: 3 h
USP34 = USP34 (UniProt Q70CQ2)
USP34, sequence (Q70CQ2 whole entry, the tested form may be a part): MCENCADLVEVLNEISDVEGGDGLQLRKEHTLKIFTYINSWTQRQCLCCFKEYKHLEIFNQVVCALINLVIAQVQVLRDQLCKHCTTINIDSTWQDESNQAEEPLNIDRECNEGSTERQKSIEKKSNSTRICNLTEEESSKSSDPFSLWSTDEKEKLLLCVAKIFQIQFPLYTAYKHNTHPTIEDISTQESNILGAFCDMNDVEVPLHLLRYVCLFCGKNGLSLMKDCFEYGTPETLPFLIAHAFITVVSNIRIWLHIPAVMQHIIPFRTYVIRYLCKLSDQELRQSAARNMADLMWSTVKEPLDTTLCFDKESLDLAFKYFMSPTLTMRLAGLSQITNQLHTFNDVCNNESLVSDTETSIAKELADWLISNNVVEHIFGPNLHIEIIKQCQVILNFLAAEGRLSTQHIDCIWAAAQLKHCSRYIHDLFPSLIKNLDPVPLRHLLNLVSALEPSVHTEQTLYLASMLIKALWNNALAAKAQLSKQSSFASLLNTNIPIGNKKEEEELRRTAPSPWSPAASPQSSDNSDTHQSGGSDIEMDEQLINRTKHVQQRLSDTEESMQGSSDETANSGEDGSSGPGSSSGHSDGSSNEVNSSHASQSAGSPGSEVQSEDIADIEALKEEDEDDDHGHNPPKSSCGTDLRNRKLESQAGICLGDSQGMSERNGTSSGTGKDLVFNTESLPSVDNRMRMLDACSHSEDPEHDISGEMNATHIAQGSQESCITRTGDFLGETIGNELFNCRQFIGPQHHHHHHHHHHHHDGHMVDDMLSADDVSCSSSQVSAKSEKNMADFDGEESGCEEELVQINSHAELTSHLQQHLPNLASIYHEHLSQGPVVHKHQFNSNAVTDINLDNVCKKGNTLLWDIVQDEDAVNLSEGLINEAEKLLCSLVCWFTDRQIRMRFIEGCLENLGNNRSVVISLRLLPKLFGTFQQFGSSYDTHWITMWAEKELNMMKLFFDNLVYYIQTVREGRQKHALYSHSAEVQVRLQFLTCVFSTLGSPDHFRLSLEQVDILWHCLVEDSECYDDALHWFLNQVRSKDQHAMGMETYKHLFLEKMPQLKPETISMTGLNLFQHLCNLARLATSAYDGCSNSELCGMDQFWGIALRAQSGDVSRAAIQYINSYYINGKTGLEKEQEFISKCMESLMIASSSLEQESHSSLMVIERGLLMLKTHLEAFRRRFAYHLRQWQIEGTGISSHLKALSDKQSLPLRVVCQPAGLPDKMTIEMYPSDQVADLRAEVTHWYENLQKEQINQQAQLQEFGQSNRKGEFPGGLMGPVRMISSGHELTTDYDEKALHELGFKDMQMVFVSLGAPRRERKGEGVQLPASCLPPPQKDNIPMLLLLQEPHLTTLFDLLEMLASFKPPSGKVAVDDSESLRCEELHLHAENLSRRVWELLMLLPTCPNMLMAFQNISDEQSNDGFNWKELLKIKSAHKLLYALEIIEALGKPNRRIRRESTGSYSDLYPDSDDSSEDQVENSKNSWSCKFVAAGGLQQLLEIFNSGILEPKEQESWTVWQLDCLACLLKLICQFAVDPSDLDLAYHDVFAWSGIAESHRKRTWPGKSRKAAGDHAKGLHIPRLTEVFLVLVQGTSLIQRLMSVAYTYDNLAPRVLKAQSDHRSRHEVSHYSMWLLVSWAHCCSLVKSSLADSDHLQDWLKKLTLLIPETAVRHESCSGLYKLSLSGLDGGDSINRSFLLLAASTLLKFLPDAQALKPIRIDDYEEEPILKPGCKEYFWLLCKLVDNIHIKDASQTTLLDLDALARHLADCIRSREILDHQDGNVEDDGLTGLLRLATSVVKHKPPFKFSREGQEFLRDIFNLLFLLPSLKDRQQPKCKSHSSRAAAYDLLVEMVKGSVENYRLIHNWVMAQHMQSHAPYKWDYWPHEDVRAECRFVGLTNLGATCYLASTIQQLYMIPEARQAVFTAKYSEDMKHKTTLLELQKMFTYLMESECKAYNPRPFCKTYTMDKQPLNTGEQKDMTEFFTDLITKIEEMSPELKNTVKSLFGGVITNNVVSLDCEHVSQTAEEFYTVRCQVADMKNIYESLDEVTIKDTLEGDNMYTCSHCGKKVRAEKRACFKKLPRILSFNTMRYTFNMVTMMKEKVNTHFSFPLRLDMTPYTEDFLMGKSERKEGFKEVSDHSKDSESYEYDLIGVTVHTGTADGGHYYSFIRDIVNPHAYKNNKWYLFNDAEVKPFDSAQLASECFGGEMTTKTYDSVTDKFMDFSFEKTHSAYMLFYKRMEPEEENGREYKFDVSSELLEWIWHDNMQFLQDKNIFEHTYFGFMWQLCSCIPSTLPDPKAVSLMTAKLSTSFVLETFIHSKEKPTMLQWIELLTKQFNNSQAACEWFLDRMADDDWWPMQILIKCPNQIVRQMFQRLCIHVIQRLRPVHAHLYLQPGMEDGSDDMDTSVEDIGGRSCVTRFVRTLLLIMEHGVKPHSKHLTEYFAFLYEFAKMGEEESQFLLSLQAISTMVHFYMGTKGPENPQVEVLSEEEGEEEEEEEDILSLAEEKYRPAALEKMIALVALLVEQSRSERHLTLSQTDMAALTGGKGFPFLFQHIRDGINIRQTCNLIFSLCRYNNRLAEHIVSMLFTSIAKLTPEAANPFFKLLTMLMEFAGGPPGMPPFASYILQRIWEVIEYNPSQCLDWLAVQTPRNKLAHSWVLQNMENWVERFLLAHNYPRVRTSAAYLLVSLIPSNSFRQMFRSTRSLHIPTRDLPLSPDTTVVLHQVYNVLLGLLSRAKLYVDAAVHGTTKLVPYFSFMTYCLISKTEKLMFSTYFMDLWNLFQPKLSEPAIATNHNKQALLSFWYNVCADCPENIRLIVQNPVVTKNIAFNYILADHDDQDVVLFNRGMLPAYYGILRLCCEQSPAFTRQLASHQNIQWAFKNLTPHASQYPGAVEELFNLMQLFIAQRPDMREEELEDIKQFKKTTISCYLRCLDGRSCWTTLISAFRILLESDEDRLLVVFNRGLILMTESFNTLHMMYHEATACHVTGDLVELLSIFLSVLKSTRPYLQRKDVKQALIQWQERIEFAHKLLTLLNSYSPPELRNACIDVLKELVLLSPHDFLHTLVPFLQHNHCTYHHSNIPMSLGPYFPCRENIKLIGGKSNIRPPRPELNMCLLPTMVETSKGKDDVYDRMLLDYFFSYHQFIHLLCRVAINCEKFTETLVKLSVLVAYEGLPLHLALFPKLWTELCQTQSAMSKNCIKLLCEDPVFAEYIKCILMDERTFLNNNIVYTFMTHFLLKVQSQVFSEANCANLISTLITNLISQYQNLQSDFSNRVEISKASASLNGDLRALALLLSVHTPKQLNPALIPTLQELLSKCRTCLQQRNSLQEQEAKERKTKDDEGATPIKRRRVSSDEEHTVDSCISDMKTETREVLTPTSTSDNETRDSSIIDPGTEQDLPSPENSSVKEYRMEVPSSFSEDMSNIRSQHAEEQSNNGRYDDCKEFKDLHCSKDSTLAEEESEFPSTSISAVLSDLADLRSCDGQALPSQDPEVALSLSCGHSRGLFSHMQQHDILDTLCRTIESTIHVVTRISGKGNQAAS
Method in brief: (§1)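 Global-median-normalised Spectronaut label-free quantities were compared by unpaired t-test, and values are average log2 ratios of fragment over vehicle. Only proteins with ≥2 unique peptides were used. HEK293T lysate (495 µg per sample) was treated in triplicate with fragment at 200 µM or vehicle for 3 h and then with Biotin-Ahx-Ub-VS at 0.5 µM final for 1 h. Labelled DUBs were then NeutrAvidin-enriched, digested with LysC and trypsin, and run by diaPASEF LC-MS/MS.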

USP36 = molecular target: T1, USP36 (UniProt Q9P275)
T1 sequence (whole entry): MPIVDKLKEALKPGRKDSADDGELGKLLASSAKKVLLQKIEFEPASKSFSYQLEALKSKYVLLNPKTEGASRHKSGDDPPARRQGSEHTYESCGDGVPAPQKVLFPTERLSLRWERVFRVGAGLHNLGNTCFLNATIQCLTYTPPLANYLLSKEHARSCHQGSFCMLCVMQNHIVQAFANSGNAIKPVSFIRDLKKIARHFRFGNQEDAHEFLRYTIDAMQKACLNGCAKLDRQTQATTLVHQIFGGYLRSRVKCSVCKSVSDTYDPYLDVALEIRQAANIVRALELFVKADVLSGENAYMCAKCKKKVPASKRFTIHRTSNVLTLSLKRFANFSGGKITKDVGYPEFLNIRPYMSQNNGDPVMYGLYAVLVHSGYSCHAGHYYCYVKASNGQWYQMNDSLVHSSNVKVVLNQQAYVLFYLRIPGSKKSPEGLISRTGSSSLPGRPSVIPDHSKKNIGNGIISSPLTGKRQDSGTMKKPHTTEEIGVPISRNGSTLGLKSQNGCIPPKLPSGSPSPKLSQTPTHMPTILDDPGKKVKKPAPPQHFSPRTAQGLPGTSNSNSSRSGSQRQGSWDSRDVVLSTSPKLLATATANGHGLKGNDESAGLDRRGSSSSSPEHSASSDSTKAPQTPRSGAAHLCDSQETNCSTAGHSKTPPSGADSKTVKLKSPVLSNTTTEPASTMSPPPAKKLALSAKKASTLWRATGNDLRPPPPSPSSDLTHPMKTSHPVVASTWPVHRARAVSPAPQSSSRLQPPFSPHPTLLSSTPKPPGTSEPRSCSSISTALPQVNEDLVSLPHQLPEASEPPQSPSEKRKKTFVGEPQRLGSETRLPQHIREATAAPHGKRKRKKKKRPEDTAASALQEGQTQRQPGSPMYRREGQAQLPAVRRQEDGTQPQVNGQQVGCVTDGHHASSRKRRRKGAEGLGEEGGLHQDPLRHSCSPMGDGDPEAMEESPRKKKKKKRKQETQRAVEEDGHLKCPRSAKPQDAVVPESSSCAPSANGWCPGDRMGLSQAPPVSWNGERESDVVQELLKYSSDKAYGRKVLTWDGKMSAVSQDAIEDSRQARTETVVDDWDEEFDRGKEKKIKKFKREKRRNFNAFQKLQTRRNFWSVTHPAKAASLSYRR
Method in brief: as §1

USP38 = molecular target: T2, USP38 (UniProt Q8NB14)
T2 sequence (whole entry): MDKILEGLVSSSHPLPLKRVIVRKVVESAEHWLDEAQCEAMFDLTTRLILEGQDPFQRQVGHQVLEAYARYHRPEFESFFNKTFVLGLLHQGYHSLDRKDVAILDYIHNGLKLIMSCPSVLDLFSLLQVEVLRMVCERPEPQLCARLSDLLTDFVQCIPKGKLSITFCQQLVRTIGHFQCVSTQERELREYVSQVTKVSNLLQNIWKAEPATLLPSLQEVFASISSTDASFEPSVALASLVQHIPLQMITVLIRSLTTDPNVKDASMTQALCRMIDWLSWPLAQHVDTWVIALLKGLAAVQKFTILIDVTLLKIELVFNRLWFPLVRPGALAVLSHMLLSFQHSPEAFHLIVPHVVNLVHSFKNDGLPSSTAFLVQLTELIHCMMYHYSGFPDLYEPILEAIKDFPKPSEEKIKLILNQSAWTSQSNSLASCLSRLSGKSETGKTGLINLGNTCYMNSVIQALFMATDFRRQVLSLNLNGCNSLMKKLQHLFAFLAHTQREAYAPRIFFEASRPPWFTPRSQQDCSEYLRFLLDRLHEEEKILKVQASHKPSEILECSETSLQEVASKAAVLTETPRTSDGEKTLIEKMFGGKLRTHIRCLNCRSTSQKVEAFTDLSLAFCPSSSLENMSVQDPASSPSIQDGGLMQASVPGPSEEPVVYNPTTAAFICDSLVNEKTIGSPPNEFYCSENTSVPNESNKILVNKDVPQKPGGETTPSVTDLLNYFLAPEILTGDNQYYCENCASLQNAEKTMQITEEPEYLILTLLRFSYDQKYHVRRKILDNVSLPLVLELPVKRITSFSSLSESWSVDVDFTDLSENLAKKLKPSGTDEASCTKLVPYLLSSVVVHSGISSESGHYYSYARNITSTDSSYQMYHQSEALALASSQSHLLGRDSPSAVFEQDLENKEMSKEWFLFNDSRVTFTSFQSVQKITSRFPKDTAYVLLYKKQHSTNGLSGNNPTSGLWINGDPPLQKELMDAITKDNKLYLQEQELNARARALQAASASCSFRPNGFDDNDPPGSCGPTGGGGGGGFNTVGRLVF
Method in brief: as §1

USP39 = molecular target: T3, USP39 (UniProt Q53GS9)
T3 sequence (whole entry): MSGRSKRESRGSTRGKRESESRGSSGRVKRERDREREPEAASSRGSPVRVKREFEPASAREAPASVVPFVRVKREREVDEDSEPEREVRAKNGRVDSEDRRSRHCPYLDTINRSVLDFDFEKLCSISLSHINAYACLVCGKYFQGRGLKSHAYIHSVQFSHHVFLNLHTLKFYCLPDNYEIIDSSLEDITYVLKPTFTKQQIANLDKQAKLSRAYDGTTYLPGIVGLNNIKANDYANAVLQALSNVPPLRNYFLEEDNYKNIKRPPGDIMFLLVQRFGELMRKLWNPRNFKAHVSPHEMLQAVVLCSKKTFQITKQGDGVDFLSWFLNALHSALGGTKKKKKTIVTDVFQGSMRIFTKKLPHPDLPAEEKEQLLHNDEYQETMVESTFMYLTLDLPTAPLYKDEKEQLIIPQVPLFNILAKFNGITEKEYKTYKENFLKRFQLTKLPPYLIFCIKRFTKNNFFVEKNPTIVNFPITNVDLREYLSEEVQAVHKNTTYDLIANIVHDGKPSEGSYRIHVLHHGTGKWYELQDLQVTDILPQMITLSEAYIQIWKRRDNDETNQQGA
Method in brief: as §1

USP4 = molecular target: T4, USP4 (UniProt Q13107)
T4 sequence (whole entry): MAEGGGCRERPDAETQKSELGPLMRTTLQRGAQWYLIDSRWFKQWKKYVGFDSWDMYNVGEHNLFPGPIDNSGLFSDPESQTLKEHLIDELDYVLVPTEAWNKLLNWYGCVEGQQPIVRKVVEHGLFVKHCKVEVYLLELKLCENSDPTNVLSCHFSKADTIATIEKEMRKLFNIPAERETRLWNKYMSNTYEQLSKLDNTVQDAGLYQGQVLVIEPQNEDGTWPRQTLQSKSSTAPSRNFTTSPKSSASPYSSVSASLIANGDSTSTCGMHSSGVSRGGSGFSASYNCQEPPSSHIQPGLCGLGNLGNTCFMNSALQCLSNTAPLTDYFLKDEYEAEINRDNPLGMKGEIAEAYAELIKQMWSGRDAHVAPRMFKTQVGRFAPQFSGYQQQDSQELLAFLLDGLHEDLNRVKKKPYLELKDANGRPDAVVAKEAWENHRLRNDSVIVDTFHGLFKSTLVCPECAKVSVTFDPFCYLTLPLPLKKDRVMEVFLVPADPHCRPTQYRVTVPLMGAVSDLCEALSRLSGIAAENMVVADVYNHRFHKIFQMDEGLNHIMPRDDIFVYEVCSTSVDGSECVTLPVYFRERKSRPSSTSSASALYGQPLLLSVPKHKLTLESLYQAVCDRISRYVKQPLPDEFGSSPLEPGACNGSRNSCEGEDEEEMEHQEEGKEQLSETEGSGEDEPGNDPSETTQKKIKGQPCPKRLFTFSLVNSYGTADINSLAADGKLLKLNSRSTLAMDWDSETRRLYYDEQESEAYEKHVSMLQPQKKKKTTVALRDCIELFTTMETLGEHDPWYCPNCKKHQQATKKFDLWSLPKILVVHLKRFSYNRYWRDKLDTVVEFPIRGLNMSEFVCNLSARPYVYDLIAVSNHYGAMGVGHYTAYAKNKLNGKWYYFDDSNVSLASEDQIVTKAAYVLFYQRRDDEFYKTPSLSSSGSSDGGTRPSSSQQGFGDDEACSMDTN
Method in brief: as §1

Measured: log2 ratio of Biotin-Ahx-Ub-VS probe labelling

CCN(Cc1ccc(C#N)cc1F)C(=O)CCl
inactive: USP34 -0.454 | USP36 -0.0792 | USP38 -0.292 | USP39 -0.0856 | USP4 -0.105
